Screening results: PubChem, Broad Institute
MLL AF4-AF9 inh: inhibitors of AF4 peptide binding to AF9, primary screen, biochemical, AlphaScreen, biotin-AF4 peptide, FLAG-AF9, single point; Protein AF-9 (Homo sapiens), P42568; inhibition, % at 10 µM; 350,000 compounds, 0.47% hits; AID 651704, 2012;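 active = every replicate reaching a set inhibition limit, whatever the replicate mean, cut at about 25% in these data; inconclusive = mean inhibition reaches that limit but some replicates miss it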;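 note: 0% = plate neutral control median and 100% = total signal loss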
Target sequence (P42568 whole entry, looked up): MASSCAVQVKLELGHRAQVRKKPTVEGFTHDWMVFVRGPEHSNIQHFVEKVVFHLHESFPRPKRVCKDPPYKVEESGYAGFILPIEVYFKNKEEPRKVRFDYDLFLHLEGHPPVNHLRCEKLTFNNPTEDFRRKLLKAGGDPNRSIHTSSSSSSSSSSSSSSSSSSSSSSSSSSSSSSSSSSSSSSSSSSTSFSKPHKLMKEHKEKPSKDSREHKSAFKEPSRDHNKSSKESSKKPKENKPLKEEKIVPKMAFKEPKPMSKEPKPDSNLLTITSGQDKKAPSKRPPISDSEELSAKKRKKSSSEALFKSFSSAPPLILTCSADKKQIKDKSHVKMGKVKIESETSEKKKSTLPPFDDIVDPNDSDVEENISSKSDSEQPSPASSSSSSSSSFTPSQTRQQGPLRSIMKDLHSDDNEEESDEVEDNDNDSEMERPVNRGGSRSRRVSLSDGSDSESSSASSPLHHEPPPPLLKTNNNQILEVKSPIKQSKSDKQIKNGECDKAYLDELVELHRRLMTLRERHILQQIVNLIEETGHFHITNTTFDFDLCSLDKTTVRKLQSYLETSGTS
Ecoli rRNA inh: reduced GFP signal of wild-type E. coli, primary screen, bacterial rRNA inhibitor project, GFP/RFP fluorescence, OD600, single point. E. coli WT GFP vs humanized-ribosome RFP mutants, 24 h; stronger effect = lower value; DMSO median 0, no signal -100. GFP signal change (wild-type ribosome), % (concentration not given with the values). AID 720706, 2013. 350,000 compounds, 1.6% hits;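 active = significant combined selectivity score with lowered wild-type GFP, culture density cut under 30%, mutant RFP and density less affected; inactive = any of these conditions unmet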
MITF TRPM1 HTS: activators of MITF-driven TRPM1 promoter reporter, primary screen, cell-based, SK-MEL-5, luciferase, single point; SK-MEL-5 TRPM1-promoter luciferase, 24 h; % of positive control, neutral wells = 0; activation, % at 12.5 µM; 300,000 compounds, 0.75% hits;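 active = mean activation of at least 80% with every replicate also reaching 80%; inconclusive = mean reaches 80% but some replicate falls short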;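 note: 0% = neutral control wells and 100% = parthenolide positive control wells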
esBAF inh: Bmi1 luciferase reporter increase in mESCs, primary screen, esBAF inhibitor project, mouse ES cells, Bmi1 luciferase knock-in, single point | 24 h; 100% = twice the neutral-well signal | 350,000 compounds, 2% hits | reporter increase, % at 12.5 µM | AID 602393, 2012; in the data active = activation above about 40%; inconclusive = no clear call, values can overlap the other calls;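 note: 0% = median of the plate's neutral control wells and 100% = double that signal; a rise in the Bmi1 reporter signal indicates esBAF inhibition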
Wnt act: Wnt/beta-catenin pathway activators, primary screen, cell-based, plate reader, single point; Wnt/beta-catenin reporter cell assay, activator; activation, % at 9.35 µM; 300,000 compounds, 1.2% hits; AID 743398, 2014; in the data active = activation above about 30%, passing the limit was not always enough; inconclusive = no clear call, values can overlap the other calls;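 note: 0% = neutral control wells and 100% = positive control wells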
An asterisk follows results filed as active; ? = inconclusive; / = not tested or not shown. Compounds with a hit are over-represented: about 3.7% of the library has one in this group of screens.

SMILES	MLL AF4-AF9 inh	Ecoli rRNA inh	MITF TRPM1 HTS	esBAF inh	Wnt act
COc1ccccc1C(=O)NC(CCSC)C(=O)NCC(c1ccccc1OC)N1CCCC1 (stereo not drawn)	?	11.8	21.7	-2.5	-2.0
Cc1ccc(S(=O)(=O)N(C)C[C@H]2Oc3ccc(NC(=O)C4CCCCC4)cc3CC(=O)N([C@H](C)CO)C[C@H]2C)cc1	-1.3	-2.3	/	-1.0	/
NC(=O)C1CCN(c2nc(-c3ccc4occc(=O)c4c3)cs2)CC1	/	/	9.3	6.0	0.7
CC(NC(=O)CN(C)Cc1ccc(Br)cc1)c1ccccc1 (stereo not drawn)	0.3	-1.0	4.9	7.6	-0.7
Cc1ccc(-n2nc3ccc(NC(=O)/C=C/c4ccco4)cc3n2)cc1	-7.2	4.3	8.5	/	58.0*
Cc1nn(-c2ccc(F)cc2)c2sc(C(=O)N3CCCCCC3)cc12	/	/	50.1	63.7*	/
CCOC(=O)Nc1ccc2c(c1)C(=NNC(N)=S)c1ccccc1-2	4.4	-11.2	4.0	-35.1	-0.2
COc1ccccc1C(=O)Nc1nnc(-c2ccc(F)cc2)s1	0.0	-3.9	/	51.7*	12.6
C[C@@H]1CN([C@H](C)CO)C(=O)c2cc(NC(=O)Nc3cccc4ccccc34)ccc2O[C@H]1CN(C)C(=O)Nc1ccc(C(F)(F)F)cc1	-9.7	-2.4	/	5.6	/
O=S(=O)(Nc1cccc(-c2ccc(N3CCCCCC3)nn2)c1)c1ccccc1Cl	2.2	-6.3	2.9	43.5*	5.5
CC(C)(C)OC(=O)N1CCC[C@@H]1C(=O)N1CCC[C@@H]1C(=O)NCc1ccccc1Cl	-3.8	-1.0	/	/	-2.7
CC(=O)N1CCN(C(=O)c2ccc(-c3cccc(C(F)(F)F)c3)o2)CC1	-0.4	-6.3	11.7	-1.0	-2.3
CC(C)(C)CN1C(N)=NC[C@@H]1Cc1ccc(O)cc1	0.3	15.9	7.4	-2.9	2.5
CC1CCN(c2nc3ccc(C(=O)NCCCN4CCCCC4)cc3s2)CC1	0.9	10.6	-52.7	61.7*	4.6
OCCCCCN=c1cc(-c2ccccc2)oc2ccc(Cl)cc12	/	/	2.7	78.1*	/
c1ccc(CSc2nccc(-c3ccco3)n2)cc1	-3.2	-36.2*	/	37.5	22.9
O=C(CCSc1ccc(Cl)cc1)N1CCOCC1	/	/	/	42.0*	24.9
O=S(=O)(Nc1nc2ccccc2nc1NCCO)c1cccc(Cl)c1	/	/	/	-2.4	/
CCCCc1cc(=O)oc2cc(C)cc(OCC(=O)N3CCC(C(=O)O)CC3)c12	-0.1	16.9	7.9	7.7	-1.4
CC(=O)c1ccc(N=Nc2ccc(N(C)C)cc2)cc1	4.3	-14.3	-3.1	-49.0	3.7
COc1ccc(C(=O)Nc2cccc(C)n2)cc1S(=O)(=O)N1CCCc2ccccc21	2.9	-14.9	-11.9	-6.4	-3.3
Cc1ccc(NC(NC(=O)c2cccs2)C(Cl)(Cl)Cl)cc1C (stereo not drawn)	/	/	-1.8	-1.4	/
C[C@@H]1CCCCO[C@H](CN(C)C(=O)Nc2ccc(F)cc2)[C@@H](C)CN([C@H](C)CO)C(=O)c2cc(NC(=O)c3ccccc3)ccc2O1	-0.6	-0.1	/	5.5	-3.8
COc1ccc(CN(Cc2cccnc2)S(=O)(=O)c2ccc(-n3cnnn3)c(OC)c2)cc1	-1.0	-14.9	-1.8	1.2	3.8
O=C(COc1ccc(Cl)cc1)N(Cc1ccco1)C1CCS(=O)(=O)C1 (stereo not drawn)	4.8	-5.4	-4.5	/	-1.7
SMILES	MLL AF4-AF9 inh	Ecoli rRNA inh	MITF TRPM1 HTS	esBAF inh	Wnt act
O=C(CSC1=NS(=O)(=O)c2ccccc21)Nc1ccccc1	-15.3	-18.7	-48.4	50.1*	-22.1
COc1ccc(C2=Cc3ccc(OC(C)=O)cc3OC2)cc1	-0.6	8.1	103.5*	78.3*	13.7
OC[C@@H]1CC[C@@H](Cc2ccc(-c3ccccc3)cc2)O1	-2.7	-30.1	6.0	68.2*	29.2
O=C(Nc1ccccc1O)c1ccc(Cl)cc1	/	/	-3.4	4.1	-3.1
CC(=O)c1cccc(NC(=O)CNC(=O)Cc2cccc3ccccc23)c1	-4.2	-9.4	-11.0	2.2	-1.4
CCOc1ccc(-c2noc(-c3csc([C@@H]4C[C@H](O)[C@@H](CO)O4)n3)n2)cc1	0.7	-5.4	/	80.8*	-1.5
c1ccc(Cn2nc(-c3ccccc3)nc2-c2ccccc2)cc1	/	/	19.0	/	/
CCOc1cc(/C=N/NC(=O)C2CCCC2)ccc1O	-0.9	1.4	-0.2	/	-0.7
Cc1ccc(C)c(NC(=O)c2ccccc2NS(=O)(=O)c2cc([N+](=O)[O-])ccc2C)c1	-1.3	/	-24.9	/	-4.2
C[C@@H]1CN([C@@H](C)CO)C(=O)c2cc(NS(=O)(=O)c3cccs3)ccc2O[C@@H]1CN(C)C(=O)Nc1ccc(F)cc1	47.1*	-4.6	/	4.3	/
Nc1ccc2ccccc2c1N=Nc1ccccc1	36.5*	-30.6*	-10.7	43.5*	14.5
COc1cccc(S(=O)(=O)N2CCCCN3[C@@H](CO)[C@H](c4ccc(C#CCC(C)C)cc4)[C@@H]3C2)c1	4.0	-18.5	/	-2.5	/
S=C(Nc1ccc(Cl)cc1Cl)NC1CCCCC1	/	/	107.4*	84.3*	/
COc1cccc(-c2csc(NC(=O)Nc3ccccc3)n2)c1	-5.0	-27.6*	-2.9	21.1	6.8
CN1CCN(P(=O)(c2ccccc2)c2nc3ccccc3s2)CC1 (stereo not drawn)	/	/	-6.8	-1.0	/
O=C(Nc1ccccc1NC(=O)NC1CCCCC1)NC1CCCCC1	/	/	-31.4	14.8	1.8
CCOC(=O)/C(=C/c1ccc(OC(=O)c2ccncc2)cc1)C(C)=O	-4.9	14.0	-8.8	/	45.7*
C[C@H](O)C#Cc1ccc([C@H]2[C@H](CO)N3CCCCN(CC4CCOCC4)C[C@@H]23)cc1	-0.6	6.7	/	/	/
O=C(N/N=C/c1ccc(Cl)cc1Cl)c1ccc2nc[nH]c2c1	2.5	-17.5*	1.8	27.6	3.2
COCc1nc2ccccc2n1Cc1ccccc1	/	/	16.1	22.2	/
COc1ccccc1C1CC(=O)Oc2cc(C)c(Cl)cc21 (stereo not drawn)	-1.7	-20.9*	4.6	-8.1	-1.1
Cc1ncsc1C(=O)Nc1nc2c(s1)CC(C)CC2 (stereo not drawn)	/	/	53.8	10.9	32.3*
N#C/C(=N\Nc1cccc(F)c1)C(=O)C1CC1	1.2	-24.8*	/	/	9.5
C[C@@H]1CCCCO[C@@H](CN(C)C(=O)Nc2ccccc2)[C@@H](C)CN([C@@H](C)CO)C(=O)c2cc(NC(=O)Nc3ccc(C(F)(F)F)cc3)ccc2O1	35.3*	2.8	/	/	/
Cc1ccccc1-c1nnc(-c2ccccc2)o1	/	/	40.8	43.1*	/
COc1ccc(NC(=O)CN(c2ccccc2)S(=O)(=O)c2ccccc2)c(OC)c1	8.7	-23.9*	8.4	0.2	22.8
COc1cc(C=O)ccc1OCc1ccncc1	-2.1	10.2	-0.8	-1.6	-1.1
